Most compounds without a hit are left out; they make up all but 0.93% or so of the library.
PTHR1 ag = activates the human parathyroid hormone receptor PTHR1 | hit rate 0.075% among 410,000 | Potency, µM (titrated, usually from 115 µM), usual class: activators | HEK293 GP2 PTHR1 cells, GloSensor cAMP luminescence, 1 h | Q03431; further: nearly all actives have a fitted effect of over 55% in size
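HEK-293-derived GP2 cells expressing PTHR1 and a GloSensor cAMP reporter, 3,000/well, plated overnight, given luciferin plus IBMX (each 0.5 mM as added) for 1 h at 37 °C, then compound for 1 h at 37 °C. Luminescence was read after 15 min at room temperature.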
TRHR enhancer-1 = allosterically enhances the human TRH receptor. TRHR cells, fluo-8 calcium fluorescence, EC20 TRH enhancement. P34981. hit rate 0.66% among 360,000. enhancement, % at 2 µM; in the data active means enhancement above about 30%
Target sequence (P34981 whole entry, looked up): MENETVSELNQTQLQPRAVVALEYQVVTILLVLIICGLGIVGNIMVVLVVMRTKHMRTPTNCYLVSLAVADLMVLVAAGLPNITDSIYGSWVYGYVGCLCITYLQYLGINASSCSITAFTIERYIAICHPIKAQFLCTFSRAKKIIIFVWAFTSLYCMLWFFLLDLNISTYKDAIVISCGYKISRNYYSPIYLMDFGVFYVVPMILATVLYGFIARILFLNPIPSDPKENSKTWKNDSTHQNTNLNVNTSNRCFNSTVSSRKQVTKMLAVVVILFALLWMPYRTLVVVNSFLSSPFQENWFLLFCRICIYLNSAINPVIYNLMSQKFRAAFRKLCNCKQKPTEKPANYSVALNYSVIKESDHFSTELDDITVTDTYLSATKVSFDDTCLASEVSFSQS
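Enhancer read-out: after compound pinning and an initial kinetic agonist-mode read, an EC20 of TRH (10 nM final) was injected and fluo-8 calcium signal (Ex 480/Em 530) followed at 1 s/cycle for 100 cycles in TRHR-expressing cells.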
TRPML1 ag = agonists of human TRPML1 channel | Q9GZU1 | TRPML1-expressing cells, Ca2+ dye fluorescence, FDSS | activation, % (test concentration not listed) | hit rate 0.12% among 410,000 | AID 624414; in the data active means activation above about 50%; inconclusive means mostly about 30% to 49%
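Tet-induced TRPML1-DL cells, 1,500 per well, cultured overnight, were loaded with a no-wash Ca2+ dye for 45–90 min. Calcium fluorescence was recorded on the FDSS for 110 s after compound addition, before the EC80 agonist (4 uM 54-4) was added.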
HEK293 tox = cytotoxicity counter-screen for GLP-1 receptor inverse agonists | AID 624418 | hit rate 0.13% among 410,000 | Potency, µM (highest dose often 38.3 µM), usual class: inhibitors | HEK293 cAMP-luciferase reporter cells, luminescence, 24 h;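 further: loss of luciferase light is scored as toxicity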
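Seeding density was 200 cells/uL; after overnight-length (12 h) culture, 23 nL compounds went on for 24 h at 37 °C. Readout used a luciferase detection reagent, luminescence taken after 12 min at room temperature.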
TRPML1 blocker = blocks the human TRPML1 channel. Q9GZU1. TRPML1-inducible cells, Ca2+ dye fluorescence, FDSS; stronger effect = lower value; inhibition of EC80 agonist-evoked calcium signal. activity change, negative = inhibition, % (test concentration not listed). hit rate 0.02% among 390,000; in the data active means activity change below about -50%; inconclusive means between about -30% and that limit;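 further: stimulus is agonist 54-4 at its EC80 concentration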
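TRPML1-DL cells, Tet-induced overnight (~16 h, 37 °C) at 1,500 cells/well, were loaded with Ca8 no-wash dye plus quencher for 45-90 min at room temperature. Compounds were pinned during FDSS kinetic reading; agonist 54-4 at EC80 (4 uM final) then added.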
TRHR agonist-1 = agonists of human TRH receptor; P34981; TRHR cells, calcium flux fluo-8, FDSS agonist mode; activation, % at 2 µM; hit rate 0.18% among 360,000; AID 493084; in the data active means activation above about 30%
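Read-out: compound-evoked intracellular calcium rise in TRHR cells, fluo-8 dye, kinetic FDSS fluorescence at 1 s/cycle following a 10-cycle baseline. Cells cultured overnight before dye loading (30 min–1.5 h, RT).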
TRHR enhancer-2 = human TRH receptor allosteric enhancement confirmation; shares compounds with TRHR enhancer-1; TRH receptor cell assay, enhancer confirmation qHTS; activity change, negative = inhibition, % at 46.1 µM; 970 tested, under 10 active; AID 493076;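 further: compound effect scored on response to added TRH at EC20 of 10 nM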
TRHR agonist-2 = human TRH receptor agonism confirmation. shares compounds with TRHR enhancer-1. TRHR-expressing cells, agonist activation read-out. Potency, µM (doses to about 46.1 µM), hits mostly activators. hit rate 8% among 970; further: nearly all actives have a fitted effect of over 75% in size
Numbers stand for hits; . = inactive; ? = inconclusive; / = no result shown. Unless noted, the call rests on the fitted dose curve; in most records, active means well fitted curve in the direction sought with a large enough effect; inconclusive means small, poorly fitted or top-dose-only effect, or another doubt; inactive means no such curve, though single readings can be large; an effect the other way counts as inactive or inconclusive.

SMILES | PTHR1 ag | TRHR enhancer-1 | TRPML1 ag | HEK293 tox | TRPML1 blocker | TRHR agonist-1 | TRHR enhancer-2 | TRHR agonist-2
COc1cccc(CN2CCN(Cc3cccc(Oc4ccccc4)c3)CC2)c1OC | . | 31 | . | ? | . | . | / | /
CC(=O)N1CCc2c(sc(NC(=O)CSc3ccccc3)c2-c2nc3ccccc3s2)C1 | . | . | . | . | . | . | / | /
OCCC1CN(Cc2ccc3nsnc3c2)CCN1CCc1ccccc1 (centres undefined) | . | 45 | . | . | . | . | . | .
CC(C)c1c(C(=O)N/N=C/C=C/c2ccccc2)nnn1-c1nonc1N | . | 76 | . | . | . | . | . | .
CCCC(=O)NC(=S)Nc1ccc(S(=O)(=O)Nc2ccc(OCC)cc2)cc1 | . | . | . | ? | . | . | / | /
CCN(CC)c1ccc(C=C2C(=O)OC3(CCCCC3)OC2=O)cc1 | . | . | . | . | . | . | / | /
COc1cccc(NC(=O)c2cc3ccccc3o/c2=N\O)c1 | . | 49 | / | . | / | . | . | .
O=C(NCc1ccco1)c1ccc2snnc2c1 | . | 31.8 | . | . | . | . | / | /
CN1/C(=C\C(=S)NC(=O)c2ccc([N+](=O)[O-])cc2)C(C)(C)c2ccccc21 | . | 48 | . | ? | . | . | . | .
Brc1ccccc1/C=N/Nc1ccc2ccccc2n1 | . | . | . | ? | . | . | / | /
CN1CCCc2cc3c(C(F)(F)F)cc(=O)oc3nc21 | . | . | . | . | . | 49 | . | 18µM
COc1ccc(OC)c(/C=C2\C=Cc3ccccc32)c1 | / | / | . | / | / | / | / | /
N#Cc1ncc(Br)cn1 | / | / | . | / | / | / | / | /
CCCN1CCC(=O)N(C(CSc2ccc(OC)cc2)c2ccccc2)CC1 (centres undefined) | / | / | . | / | . | / | / | /
CS(=O)(=O)c1ccc(Cl)c(NC(=O)CN2CCCC2c2ccc3c(c2)OCCCO3)c1 (centres undefined) | . | 46 | . | . | . | . | . | .
CC(C)Cc1ccc(S(=O)(=O)Nc2cccnc2)cc1 | . | 58.5 | . | . | . | . | . | .
Cc1ccc(NC(=O)CN2CCc3ccccc3C2)cc1S(=O)(=O)N(C)C | . | 58 | . | . | . | . | . | .
Cc1cc(C(Br)(Br)Br)nc2ccccc12 | / | / | . | / | / | / | / | /
O=S(=O)(c1cccc(S(=O)(=O)N2CCC(N3CCCCC3)CC2)c1)N1CCOCC1 | / | 49 | / | / | / | . | . | .
Cc1csc(C)[n+]1CCC1CCCCC1 | / | / | . | / | / | / | / | /
O=C(Nc1cccc2ncccc12)c1ccc(Cl)cc1 | . | 60 | . | . | . | . | . | .
CN(C)/C=C/c1onc(-c2c(Cl)cccc2Cl)c1C#N | . | 44 | . | . | . | . | . | ?
Oc1ccc2ccccc2c1/C=N/Nc1nnc(-c2ncc[nH]2)c2ccccc12 | . | . | . | . | . | 45.6 | ? | 23.1µM
N#Cc1nc(Nc2cccc(C(F)(F)F)c2)nc(NC2CCCC2)n1 | / | . | / | / | / | . | / | /
CC(=O)c1ccc(NC(=O)c2cnn3c2NC(=C2CC2)C=C3C(F)F)cc1 | / | / | . | / | / | / | / | /
SMILES | PTHR1 ag | TRHR enhancer-1 | TRPML1 ag | HEK293 tox | TRPML1 blocker | TRHR agonist-1 | TRHR enhancer-2 | TRHR agonist-2
Cc1nnc2ccc(-c3cccc(NS(=O)(=O)c4ccccc4Cl)c3)nn12 | . | 36 | . | . | . | . | / | /
O=C(/C=C/c1ccc(F)cc1)NC(=S)N1CCN(Cc2ccccc2)CC1 | . | . | . | ? | . | . | / | /
CC(C)=CCC/C(C)=C/CC/C(C)=C/CCC1(C)CCc2cc(O)ccc2O1 (centres undefined) | / | / | . | / | / | / | / | /
Cc1csc(N2CCCC2=O)n1 | . | 41 | . | . | . | . | . | .
CC1=NN(c2ccccc2)C(=O)/C1=C\C=C1/N(C)c2ccccc2C1(C)C | . | . | . | . | . | . | / | /
CCN(CC)C(=O)N1CCN(/[N+]([O-])=N/Oc2ccc([N+](=O)[O-])cc2[N+](=O)[O-])CC1 | / | / | . | / | . | / | / | /
COc1ccc(/C=C/C(=O)c2ccc(C(=O)/C=C/c3ccc(OC)c(OC)c3)cc2)cc1OC | . | . | . | ? | . | . | / | /
O=S(=O)(c1ccc2c(c1)OCCO2)N1CCN(S(=O)(=O)c2ccccc2F)CC1 | / | . | / | / | / | . | / | /
O=C(Nc1cccc2ncccc12)c1ccc(F)cc1 | . | . | . | . | . | . | / | /
CCc1nc(Nc2ccncc2)c2oc3ccccc3c2n1 | . | 47 | . | ? | . | . | . | .
CN(C)c1ccc(-c2cc[nH]c(=O)c2N)cc1 | / | . | / | / | / | . | / | /
CC1CCCCN1C(=O)COC(=O)c1ccc(S(C)(=O)=O)c([N+](=O)[O-])c1 (centres undefined) | / | / | . | / | / | / | / | /
COc1ccccc1NC(=O)Cn1c(=O)n(Cc2ccco2)c(=O)c2cccnc21 | . | . | . | . | . | . | / | /

Assay outcomes as filed in PubChem BioAssay.
